A selection: hits, their analogues and other compounds. The true share with any hit is near 2.4%.
M1 ag parental – nonselective activator or artifact in parental CHO-K1 cells. Fluo-8 calcium fluorescence; scaled to maximal ATP response, vehicle zero. activation, % at 3 µM. actives 0.48% (n = 360,000). AID 602248; in the data active means activation above about 15%;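 further: untransfected CHO-K1 host cells lacking M1 receptor as counterscreen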
CHO-K1 Ca PAM – nonselective activator or artifact in parental CHO-K1 calcium assay; ATP EC20, Fluo-8 calcium fluorescence; 0% at ATP EC20, 100% at ATP max; activation, % at 3 µM; actives 0.02% (n = 360,000); AID 602247;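 active means activation above the run cutoff, the mean activation of all test compounds plus 3 SD, cut at about 40% in these data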;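 further: peak over basal fluorescence ratio in a 140 s read after ATP addition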
CHRM1 agonist – agonists of human M1 muscarinic receptor; P11229; actives 0.33% (n = 360,000); activation, % at 3 µM; AID 588814; CHO-K1 hM1, Fluo-8 calcium fluorescence, agonist mode; 0% DMSO, 100% acetylcholine EC100;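 active means activation above the run's mean compound activation plus 3 SD, cut at about 16% in these data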;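 further: peak over basal fluorescence ratio within a 140 s kinetic read after compound addition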
Target sequence (P11229 whole entry, looked up): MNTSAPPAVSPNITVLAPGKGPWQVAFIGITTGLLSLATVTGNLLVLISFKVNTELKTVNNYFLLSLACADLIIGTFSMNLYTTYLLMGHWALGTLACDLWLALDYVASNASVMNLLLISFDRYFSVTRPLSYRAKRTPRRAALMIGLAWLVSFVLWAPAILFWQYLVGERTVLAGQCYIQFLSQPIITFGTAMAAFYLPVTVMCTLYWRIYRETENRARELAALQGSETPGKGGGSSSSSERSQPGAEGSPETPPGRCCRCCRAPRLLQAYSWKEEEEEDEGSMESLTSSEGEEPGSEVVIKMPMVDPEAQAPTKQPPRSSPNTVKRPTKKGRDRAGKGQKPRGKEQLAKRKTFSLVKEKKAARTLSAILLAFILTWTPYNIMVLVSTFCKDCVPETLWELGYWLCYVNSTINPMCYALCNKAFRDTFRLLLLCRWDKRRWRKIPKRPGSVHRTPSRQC
M1 PAM – potentiates human M1 receptor response to acetylcholine; P11229; CHO-K1 hM1, Fluo-8 calcium fluorescence, ACh EC20; 0% = ACh EC20, 100% = maximal ACh; activation, % at 3 µM; actives 0.088% (n = 360,000); AID 588819; in the data active means activation above about 19%, passing the limit was not always enough
CHRM1 antagonist – antagonists of human M1 muscarinic receptor; P11229; CHO-K1 hM1, Fluo-8 calcium fluorescence, ACh EC80 antagonist; inhibition, % at 3 µM; actives 1.3% (n = 360,000);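 active means percent inhibition above its own plate's cutoff, namely the mean of that plate's compound wells plus 3 SD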;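 further: peak over basal fluorescence ratio during 140 s after agonist addition; 0% = ACh EC80 plus DMSO and 100% = DMSO alone without agonist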
CHO-K1 Ca antag – counter-screen for M1 antagonists: effect in parental CHO-K1 cells; inhibition, % at 3 µM; actives 0.6% (n = 360,000); ATP-induced calcium, Fluo-8 fluorescence;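 active means inhibition above a per-plate cutoff, the plate's mean sample inhibition plus 3 SD, cut at about 24% in these data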;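 further: 0% = DMSO plus EC80 ATP and 100% = DMSO alone without ATP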
* marks the source's active call; other numbers are inactive results; . = no result given.

SMILES	M1 ag parental	CHO-K1 Ca PAM	CHRM1 agonist	M1 PAM	CHRM1 antagonist	CHO-K1 Ca antag
NC(=O)c1nsc(C(=O)N(Cc2cccnc2)C(C(=O)NCc2ccc(F)cc2)c2ccc(O)cc2)c1N (stereo not given)	-0.1	-5.1	-4.6	9.3	-12.3	2.1
CCCCNC(=O)C1(C)CCCCN1C(=O)c1ccc(OC)c(C(F)(F)F)c1 (stereo not given)	0.1	-6.9	-1.9	-5.7	6.1	-5.8
CCN1CCN(c2ccc(S(=O)(=O)N3CCOCC3)cc2NC(=O)c2ccccc2OC(F)F)CC1	1.9	10.2	20.2*	3.5	-5.0	-8.0
COCCn1c(CN2CCN(c3ccc(OC)cc3)CC2)nc2c1c(=O)n(C)c(=O)n2C	0.1	4.1	-6.4	4.9	-3.9	-6.4
O=C(COc1cc(F)ccc1[N+](=O)[O-])NCC1CCCO1 (stereo not given)	1.9	10.9	-4.4	2.7	-5.5	-17.2
CC1CCC(C(C)C)C(OC(=O)CSc2nc(N)cc(=O)[nH]2)C1 (stereo not given)	3.3	-8.3	-0.4	2.3	1.7	-4.2
Cc1ccc(S(=O)(=O)N(C)C)cc1NC(=O)COC(=O)Cc1cccs1	1.6	6.4	-4.0	3.6	-9.4	-3.7
O=c1[nH]c2ccccc2nc1/C=C(\O)c1cccs1	15.2*	2.3	18.0*	-7.0	4.0	12.3
CNC(=O)c1ccc(NC(=O)C2CCN(S(=O)(=O)c3cccc(C(F)(F)F)c3)CC2)cc1	0.4	-19.1	-2.6	-12.7	29.7*	13.5
CC(C)Cc1ccc(C(C)C(=O)Nc2nccs2)cc1 (stereo not given)	16.5*	21.7	23.6*	0.5	-1.0	7.8
COC(=O)C1(c2ccccc2)NC(c2cccs2)C2C(=O)N(c3ccccc3)C(=O)C21 (stereo not given)	11.6	31.3	41.2*	13.8	-16.8	-14.0
CCOC(=O)N1CCN(C(=O)CSCc2ccc(C)cc2)CC1	-0.3	-7.8	-0.2	-0.7	17.5	25.8*
CCOc1ccc(NS(=O)(=O)c2ccc(C(=O)N3CCCCCC3)cc2)cc1	15.4*	-9.3	21.7*	-7.4	6.3	-7.5
Cn1c2c(c(=O)n(C)c1=O)C(C(F)(F)F)(C(F)(F)F)N=C(c1ccc(Cl)cc1)N2	10.9	8.3	5.4	-8.9	23.8*	18.8
C[C@H]1CN([C@@H](C)CO)S(=O)(=O)c2ccc(/C=C/c3ccccc3)cc2O[C@H]1CN(C)C(=O)NC1CCCCC1	0.0	-1.8	-9.7	8.8	-9.0	-10.0
COC(=O)c1oc2ccccc2c1NC(=O)c1ccccc1O	3.4	10.8	-4.0	0.5	-0.8	1.2
O=C(CSc1n[nH]c(=O)n1C1CC1)Nc1cc(Cl)ccc1Oc1ccccc1	7.8	4.1	2.4	-15.7	45.9*	25.1*
CC(=O)Nc1ccc(S(=O)(=O)Nc2ccccc2N2CCOCC2)cc1Cl	1.7	-10.7	-1.0	1.8	-0.4	1.5
Cc1nn(CC(=O)Nc2ccc3c(c2)nc(CCN2CCCCC2)n3C)c(=O)c2ccccc12	0.3	15.3	-6.8	-21.4	40.4*	-5.3
COc1cccc(N/C(N)=N/c2nc(C(F)(F)F)cc(C(F)(F)F)n2)c1	0.6	-1.6	-6.8	-8.8	6.9	3.4
C/C(CC(=O)Nc1cccnc1)=N\NC(=O)C(=O)Nc1cccc(C)c1	2.5	-13.6	-4.9	-5.0	7.6	15.2
CCOc1cccc(CN2CCC(Oc3ccc(C(=O)NCc4ccccn4)cc3)CC2)c1	1.2	-5.5	-5.0	-23.1	77.1*	-6.9
O=C(CN1CCN(Cc2ccccc2Cl)CC1)N/N=C/C=C\c1ccccc1[N+](=O)[O-]	1.7	-9.2	-10.3	6.9	3.2	9.1
O=C(O)c1cc(NC(=O)c2ccc3c(c2)C(=O)N(Cc2cccnc2)C3=O)cc(C(=O)O)c1	1.3	9.3	-0.6	12.2	-16.0	-11.7
Cc1ccc(C(C(=O)NC2CCCCC2)N(Cc2ccccc2)C(=O)Cc2c[nH]c3ccccc23)o1 (stereo not given)	19.1*	18.8	-5.9	-6.7	7.8	5.4
SMILES	M1 ag parental	CHO-K1 Ca PAM	CHRM1 agonist	M1 PAM	CHRM1 antagonist	CHO-K1 Ca antag
CCOC(=O)C1=C(COC(=O)COc2ccc(C(=O)CC)cc2)NC(=O)NC1C (stereo not given)	16.6*	-11.3	4.4	-8.5	12.7	11.7
COC(=O)c1ccc2[nH]c(C)cc(=O)c2c1	0.7	9.2	-5.5	-23.3	68.8*	-4.2
O=C(OCc1ccccc1)N1CCC2CC1c1cc(N3CCCCC3)ccc12 (stereo not given)	0.1	13.4	-10.9	-27.8	34.2*	-11.0
CCCCc1c(-c2cccc(Br)c2)ncn1CCc1ccccc1OC	13.0	28.3	.	.	.	-9.2
COc1ccc(CC(=O)Nc2ccc(S(=O)(=O)N(C)C3CCN(C)CC3)cc2)cc1	2.5	8.4	-3.8	-0.6	5.1	7.4
c1ccc(-c2cn(-c3ccccc3)c3[n+]2CCCS3)cc1	0.1	-10.2	-8.5	-5.9	7.0	0.7
COc1ccccc1-n1nc(C(=O)NCc2ccco2)c2ccccc2c1=O	0.4	3.9	-2.1	-14.0	14.6*	0.6
Cc1ccc(S(=O)(=O)Nc2ccc3c(c2)C(=O)NC3=O)cc1[N+](=O)[O-]	0.4	-7.3	-1.9	4.1	-2.7	6.1
CCOCCCN(C(=O)CNC(=O)c1ccco1)C(C(=O)NC1CCCC1)c1ccccc1C (stereo not given)	1.6	5.1	-0.1	-0.1	1.4	44.5*
N#Cc1ccsc1NC(=O)CN(Cc1ccccc1)Cc1ccccc1	0.9	44.5*	-7.6	9.5	-7.6	-19.1
COc1ccc(CN2CCN(C(=O)CCC(=O)Nc3nnc(CC(C)C)s3)CC2)cc1F	6.6	-15.7	-1.8	-17.2	24.5	2.9
C#CCOc1ccccc1/C=N/NC(=O)c1ccccc1OCc1ccccc1	2.3	18.4	-4.9	-15.4	26.7	-14.1
CC(=O)NC1CCCc2c1cnn2-c1ccc(C(C)(C)C)cc1 (stereo not given)	4.2	18.3	-0.8	3.2	-10.7	-1.5
O=C(c1cc(-c2cccs2)nc2ccccc12)N1CCN(c2ccccc2O)CC1	13.8	6.8	-1.4	-7.4	32.2*	9.9
COC(C#CCCN(C)C)(c1ccccc1)c1ccccc1	0.8	11.4	-11.3	-26.9	98.9*	-6.9
CCN1CCN(c2ccc(S(=O)(=O)N3CCCCC3)cc2NC(=O)Cc2ccc(Cl)c(Cl)c2)CC1	18.0*	0.5	11.5	-6.5	14.5	28.7*
O=C1c2cccc3c(N4CCCCC4)ccc(c23)C(=O)N1c1cccc(O)c1	30.5*	-1.3	36.2*	-6.6	31.9*	23.4
COc1ccccc1CNc1nc(NCc2ccccc2SC)c2sccc2n1	6.6	-2.4	-3.2	-21.5	37.5*	14.0
CN(C)c1ccc(/C=C/c2nc3ccccc3c(=O)n2CCO)cc1	13.9	-22.9	30.3*	-30.1	34.3	3.7
COc1ccc(CN2CCC(Cc3ccccc3)CC2)cc1OC	-0.1	-24.7	-10.7	-14.3	25.1	14.2
OCC1CCCN(c2nc(CN3CCCCC3)nc3scc(-c4ccccc4)c23)C1 (stereo not given)	0.7	20.6	-9.6	-4.4	2.1	-4.5
C=CCn1c(SCc2ccccc2F)nc2cc(C(=O)O)ccc2c1=O	0.4	7.0	-1.6	4.4	-6.2	-3.0
Cc1ccc(C(=O)NCC(C)(C)O)cc1	0.0	-7.9	-2.2	-3.4	15.5	26.3*
O=C(CNCc1ccc(Cl)cc1)Nc1ccc2c(c1)OCCO2	21.5*	21.5	-4.9	7.1	-3.6	-10.4
CC(C)Cn1c(N)c(C(=O)COC(=O)Cc2cccs2)c(=O)n(C)c1=O	12.8	-10.6	3.3	-11.6	29.5*	12.1

High-throughput results deposited in PubChem BioAssay by The Scripps Research Institute Molecular Screening Center.
